ELG1 genotoxic: qHTS screen for small molecules that induce genotoxicity in human embryonic kidney (HEK293T) cells expressing luciferase-tagged ELG1. Potency, µM (titrated, usually from 46 µM), inactives show at the top dose activity change, positive = activation, actives largely listed as activators. hit rate 1.3% among 330,000. HEK293T ELG1-luciferase reporter, luminescence, 16 h; note: % of control where 0% means no effect; nearly all actives have a fitted effect of over 60% in size
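Quantitative HTS format in 1536-well plates. HEK293T ELG1-luciferase reporter cells receive test compound and are incubated 16 hr at 37 °C, 5% CO2; ONE-Glo added, 30 min room temperature, then luminescence read.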
Rab9 promoter act: qHTS Assay for Rab9 Promoter Activators; Potency, µM (doses to about 9.22 µM), for the others: top-dose activation, negative = inhibition, most hits filed as activators; Huh7 Rab9 promoter-luciferase reporter, luminescence, 24 h; hit rate 2.8% among 320,000; AID 485297, 2010; note: % of control where 0% means no effect; nearly all actives have a fitted effect of over 60% in size
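Measured in stably transfected Huh7 cells bearing a Rab9 promoter–luciferase construct: 24 h compound treatment at 37 °C, followed by luminescence detection.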
NPC1 prom act: qHTS Assay for NPC1 Promoter Activators; Huh7 NPC1 promoter luciferase reporter, 24 h; hit rate 2.4% among 320,000; Potency, µM (top dose mostly 9.22 µM), without a hit: at the top dose activation, most hits filed as activators; note: % of control where 0% means no effect; nearly all actives have a fitted effect of over 60% in size
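Luciferase expression driven by the NPC1 promoter was measured in stably transfected Huh7 cells after a 24 h compound incubation, using a luciferase reagent and a luminescence read.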
SMN2 splice enh: qHTS Assay for Enhancers of SMN2 Splice Variant Expression. hit rate 2.8% among 210,000. HEK293 SMN2-luciferase splicing reporter, luminescence, 30-36 h. Potency, µM (titrated, usually from 46.1 µM), without a hit: at the top dose activity change, positive = activation, hits mostly activators. AID 1458, 2008; note: % of control where 0% means no effect; nearly all actives have a fitted effect of over 55% in size
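HEK293 cells carry an SMN2 […]–luciferase reporter in which exon 7 inclusion puts luciferase in frame. Cells were plated 10-12 h before compound addition, then incubated 30-36 h at 37C. ONE-Glo luminescence was read; sodium butyrate at 4.5 mM final served as control.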
FLuc counter: qHTS profiling assay for firefly luciferase inhibitor/activator using purifed enzyme and Km concentrations of substrates (counterscreen for miR-21 project) | Potency, µM (top dose mostly 57.5 µM), without a hit: at the highest dose activity change, negative = inhibition, most hits filed as inhibitors | Luciferin 4-monooxygenase (Photinus pyralis), P08659 | purified FLuc, Km substrates, luminescence inhibition | hit rate 6.9% among 360,000;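 note: plate controls were vehicle for no effect and reference inhibitor for full effect; nearly all actives have a fitted effect of over 55% in size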
Target sequence (P08659 whole entry, looked up): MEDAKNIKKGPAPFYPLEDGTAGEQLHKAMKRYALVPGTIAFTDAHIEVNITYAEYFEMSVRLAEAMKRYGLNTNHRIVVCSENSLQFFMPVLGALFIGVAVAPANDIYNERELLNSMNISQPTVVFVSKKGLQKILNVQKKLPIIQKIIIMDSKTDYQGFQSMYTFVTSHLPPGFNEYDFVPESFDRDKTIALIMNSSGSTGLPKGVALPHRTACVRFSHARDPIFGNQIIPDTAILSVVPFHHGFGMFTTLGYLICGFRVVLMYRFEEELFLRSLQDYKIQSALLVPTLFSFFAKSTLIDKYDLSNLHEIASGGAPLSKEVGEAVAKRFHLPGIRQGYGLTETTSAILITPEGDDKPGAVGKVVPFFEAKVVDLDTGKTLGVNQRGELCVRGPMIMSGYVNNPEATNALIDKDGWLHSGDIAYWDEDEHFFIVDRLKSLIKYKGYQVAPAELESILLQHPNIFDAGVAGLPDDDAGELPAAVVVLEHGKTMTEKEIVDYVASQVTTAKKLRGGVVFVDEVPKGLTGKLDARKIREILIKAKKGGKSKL
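Purified P. pyralis luciferase, 10 nM final, with Km-level 10 uM D-luciferin and 10 uM ATP in 50 mM Tris acetate pH 7.5, 10 mM Mg acetate, 0.01% Tween-20, 0.05% BSA; 6-point qHTS titration about 60 µM downward; luminescence read.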
ELG1 repair inh: qHTS screen for small molecules that inhibit ELG1-dependent DNA repair in human embryonic kidney (HEK293T) cells expressing luciferase-tagged ELG1. hit rate 2.3% among 330,000. Potency, µM (top dose mostly 46.1 µM), for the others: at the highest dose activity change, negative = inhibition, hits mostly inhibitors. HEK293T ELG1-luciferase reporter, luminescence, 16 h; DNA damage induced by 5-fluorouridine; note: % is set by controls: 0 for no effect and ±100 for the full control effect; nearly all actives have a fitted effect of over 55% in size
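Step one: seed 2,000 cells per well. Step two: pin-transfer compound or DMSO alongside 5-fluorouridine. Step three: incubate 16 hr, 37 °C, 5% CO2. Step four: add ONE-Glo, wait 30 min, read luminescence.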
* hit, by the source's call; ? = inconclusive; . = no result given. An excerpt weighted towards active compounds, which were near 9.2% of everything screened. Calls come from the whole dose curve; as a rule, active = well fitted curve in the direction sought with a large enough effect; inconclusive = small, poorly fitted or top-dose-only effect, or another doubt; inactive = no such curve, though single readings can be large; an effect the other way counts as inactive or inconclusive. Potency is the fitted concentration of half-maximal effect.

SMILES	ELG1 genotoxic	Rab9 promoter act	NPC1 prom act	SMN2 splice enh	FLuc counter	ELG1 repair inh
Cc1ccc(O)c(-c2cc(-c3cccc(F)c3)n[nH]2)c1	10%	-9%	-3%	?	?	?
C=CCN(C(=O)CSC1=NC(=O)CN1C(C)=O)c1nc(C)c(-c2ccccc2)s1	10%	-36%	6%	?	6.7µM*	?
CCN(CC)CCOC(=O)c1ccc(NC(=O)CCCN2C(=O)/C(=C/c3cccs3)SC2=S)cc1	1%	-12%	-8%	.	0%	12%
O=C1CCC(=O)N1CCCCCc1nc(-c2ccccc2)no1	21µM*	?	18%	-4%	?	?
COc1ccc2c(c1OC)C(=O)N(c1cccc(NC(C)=O)c1)C2	?	21%	14%	.	11µM*	?
COc1ccc(-c2ccc3ccccc3n2)cc1	0.92µM*	0.4µM*	0.71µM*	13µM*	1.2µM*	?
O=C(NCCc1ccccc1)C(c1cccs1)N(C(=O)CCl)c1ccc(Cl)cc1 (stereo not drawn)	-18%	-46%	-40%	-67%	-1%	18µM*
CCOc1cc(/C=N/NC(=S)Nc2ccccc2C(F)(F)F)ccc1OCC(=O)N1CCOCC1	-6%	-6%	-2%	-12%	-5%	12µM*
Cc1ccc(C(=O)N2CC(C)SC2=Nc2cccc(S(=O)(=O)N(C)C)c2)cc1 (stereo not drawn)	-5%	-5%	-5%	-7%	-7%	-17%
CC12CC(c3ccccc3O1)N(C(=O)c1ccco1)C(=S)N2c1ccc(F)cc1 (stereo not drawn)	-5%	-3%	-6%	7%	-2%	-5%
CN(Cc1ccccc1)C(=O)c1ccc(NC(=O)Cc2cccc(NC(=O)C3CCN(C(=O)C4CCC4)CC3)c2)cc1	2%	-2%	1%	.	-21%	5.2µM*
C=CCn1c(SCC(=O)NC2CCCCC2)nnc1-c1sc(N)nc1C	1%	-1%	0%	-1%	2%	4%
O=C1N[C@@H](Cc2ccccc2)COC(=O)[C@H](Cc2ccc(F)cc2)C/C=C\C[C@@H]1CC(=O)N(CCO)Cc1ccccc1	-4%	.	.	.	.	21µM*
O=C(NCCSc1c[nH]c2ccccc12)c1ccc(Cl)cc1	.	.	.	-17%	-14%	.
Cc1ccc(C)c(-c2csc(NC(=O)C3=COCCO3)n2)c1	?	0%	-2%	.	?	?
CN(C)/N=C/c1ccc(N2CCOCC2)cc1	4%	2.5µM*	?	?	17µM*	?
CCCOC(=O)CSc1nc(N2CCOCC2)c2c(c1C#N)CC(C)(C)OC2	-8%	-7%	0%	.	-1%	?
Fc1ccc(N/N=C/c2cccnc2)c(F)c1	?	?	?	26%	?	?
COC(=O)C1CCN(C(=O)/C(C)=C\c2ccccc2)CC1	3%	13%	13%	.	-2%	29%
COc1ccc(-c2ccc(SCC(=O)N3CC(=O)Nc4ccccc43)nn2)cc1	3%	28%	25%	.	3µM*	27%
COC(=O)[C@@H]1C[C@H]1[C@@H](NC(C)=O)c1ccccc1	.	.	.	4%	.	.
COc1ccc(CNC(=O)C(=O)NCC(c2cccs2)S(=O)(=O)c2cccs2)cc1 (stereo not drawn)	.	.	.	.	-11%	.
O=C(C[C@@H]1C/C=C\C[C@H](Cc2ccc(F)cc2)C(=O)OC[C@@H](Cc2c[nH]c3ccccc23)NC1=O)NCCO	0%	.	.	.	.	-7%
COc1cc(NC(=O)c2csc(N)n2)cc(C(=O)Nc2cccc(C(F)(F)F)c2)c1	-14%	-21%	21%	.	?	23µM*
O=C(CCN1C(=O)c2ccccc2S1(=O)=O)Nc1ccc2c(c1)OCCO2	-4%	10%	22%	-10%	?	1%
SMILES	ELG1 genotoxic	Rab9 promoter act	NPC1 prom act	SMN2 splice enh	FLuc counter	ELG1 repair inh
Cc1ccccc1N=Nc1ccc(O)c2ncccc12	12µM*	-28%	-12%	-103%	-8%	?
COc1cc(/C=C2\C(=O)NN(c3ccccc3)C2=O)cc([N+](=O)[O-])c1O	7%	9%	-4%	3%	?	1%
CC(=O)OCc1cc(-c2nc3ccccc3[nH]c2=O)nn1-c1ccc(Cl)cc1	-3%	-1%	-6%	.	2%	-2%
Cc1c(NS(=O)(=O)c2cccc(C(=O)OCC(=O)N(C)C3CCCCC3)c2)c(=O)n(-c2ccccc2)n1C	-2%	2%	-1%	-2%	-14%	-9%
O=C(O)c1ccc(N2C(=O)CC(N3CCN(c4ccc(Cl)cc4)CC3)C2=O)cc1 (stereo not drawn)	-4%	0%	0%	.	1%	?
CCC(=O)Nc1cccc(NC(=O)c2ccc3c(c2)OCCO3)c1	7%	?	?	13µM*	17µM*	?
COc1ccc(-c2cc(-c3ccccc3)nc(-c3ccc4c(c3)NC(=O)CO4)c2)cc1	-3%	1%	-2%	7%	-16%	23µM*
CCc1cccc(C)c1NC(=O)COC(=O)Cn1c(C)csc1=O	2%	1%	8%	.	2%	-2%
Oc1c(C(c2ccccc2)N2CCC3(CC2)OCCO3)sc2nc(-c3ccco3)nn12 (stereo not drawn)	.	.	.	.	-11%	.
O=C(OCC(=O)c1ccc[nH]1)c1ccc(Br)cc1	3%	3%	0%	.	?	23%
CSc1nn(Cc2ccc(F)cc2)c(N(C(C)=O)C(C)=O)c1S(=O)(=O)c1ccccc1	.	.	.	-6%	-7%	.
CCOc1ccc(CNC(=O)CCC(=O)N2CC(C)Sc3ccccc32)cc1 (stereo not drawn)	.	.	.	.	-8%	.
CCCc1cc(=O)oc2cc(C)cc(OCC(=O)NCCCN3CCCC3=O)c12	0%	-1%	-3%	.	-1%	?
O=C(N/N=C/c1c[nH]c2ccccc12)c1ccc(Br)cc1	?	?	26%	.	6.7µM*	?
CC(C)CNS(=O)(=O)c1ccc(CCC(=O)N2CCN(Cc3ccc4c(c3)OCO4)CC2)cc1	-7%	-13%	-5%	-62%	-2%	9.2µM*
O=C(C=C1SCCS1)/C=C/c1ccco1	?	2.5µM*	0.71µM*	13µM*	1.3µM*	?
CCN1CCN(Cc2ccc(NC(=O)c3ccc(C)c(NC(=O)c4nccnc4N)c3)cc2C(F)(F)F)CC1	-9%	-13%	-5%	.	?	?
CCOC(=O)CNC(=O)c1ccc(C)cc1	10%	2%	0%	10%	13µM*	9%

Screening results (PubChem)
